Assays:
Assay in all cases: PBM; 200 nM protein, PBS
Conditions in all cases: dsDNA, one strand shown
[1] = target: HESX1 (Homo sapiens, UniProt Q9UBX0 95-180, R165K)
[2] = target: SHOX (Homo sapiens, UniProt O15266 103-189)
[3] = target: HESX1 (Homo sapiens, UniProt Q9UBX0 95-180)
[4] = target: ALX3 (Homo sapiens, UniProt O95076 139-225, N203Q)
[5] = target: SHOX (Homo sapiens, UniProt O15266 103-189, R173C)
[6] = target: ALX3 (Homo sapiens, UniProt O95076 139-225)
[7] = target: HESX1 (Homo sapiens, UniProt Q9UBX0 95-180, R109Q)
[8] = target: ALX3 (Homo sapiens, UniProt O95076 139-225, L168Q)
[9] = target: HESX1 (Homo sapiens, UniProt Q9UBX0 95-180, P111T)
[10] = target: ALX3 (Homo sapiens, UniProt O95076 139-225, L168V)
[11] = target: HESX1 (Homo sapiens, UniProt Q9UBX0 95-180, F115L)
[12] = target: ALX3 (Homo sapiens, UniProt O95076 139-225, N203S)
[13] = target: ALX4 (Homo sapiens, UniProt Q9H161 200-286, Q225E)
[14] = target: MSX2 (Homo sapiens, UniProt P35548 130-214, R199I)
[15] = target: ALX1 (Homo sapiens, UniProt Q15699 118-204, L144V)
[16] = target: ALX1 (Homo sapiens, UniProt Q15699 118-204, L144R)
[17] = target: PROP1 (Homo sapiens, UniProt O75360 56-141)
[18] = target: PROP1 (Homo sapiens, UniProt O75360 56-141, R99H)
[19] = target: PROP1 (Homo sapiens, UniProt O75360 56-141, F88S)
[20] = target: ALX1 (Homo sapiens, UniProt Q15699 118-204)
Sequence of ALX1 (Homo sapiens, UniProt Q15699 118-204) (Q15699 118-204): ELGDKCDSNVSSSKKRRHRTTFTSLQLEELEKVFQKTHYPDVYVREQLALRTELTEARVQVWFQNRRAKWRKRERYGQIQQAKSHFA

Sequence of PROP1 (Homo sapiens, UniProt O75360 56-141, F88S) (O75360 56-141 F88S): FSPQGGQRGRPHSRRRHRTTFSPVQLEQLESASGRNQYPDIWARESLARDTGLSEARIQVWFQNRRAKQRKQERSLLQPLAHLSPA
Sequence of HESX1 (Homo sapiens, UniProt Q9UBX0 95-180, R165K) (Q9UBX0 95-180 R165K): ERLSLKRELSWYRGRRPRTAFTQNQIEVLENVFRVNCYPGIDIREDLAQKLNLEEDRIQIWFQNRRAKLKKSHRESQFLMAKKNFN
Sequence of ALX1 (Homo sapiens, UniProt Q15699 118-204, L144V) (Q15699 118-204 L144V): as the sequence (Q15699 118-204) above, with L27V counted along it
Sequence of HESX1 (Homo sapiens, UniProt Q9UBX0 95-180) (Q9UBX0 95-180): as the sequence (Q9UBX0 95-180 R165K) above, with K71R counted along it
Sequence of MSX2 (P35548 130-214 R199I): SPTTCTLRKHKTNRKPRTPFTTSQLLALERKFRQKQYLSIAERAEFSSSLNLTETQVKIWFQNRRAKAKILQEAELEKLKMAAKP
Sequence of PROP1 (Homo sapiens, UniProt O75360 56-141, R99H) (O75360 56-141 R99H): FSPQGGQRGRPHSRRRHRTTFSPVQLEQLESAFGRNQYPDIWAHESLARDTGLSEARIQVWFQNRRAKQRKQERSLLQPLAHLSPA
Sequence of ALX3 (Homo sapiens, UniProt O95076 139-225, L168V) (O95076 139-225 L168V): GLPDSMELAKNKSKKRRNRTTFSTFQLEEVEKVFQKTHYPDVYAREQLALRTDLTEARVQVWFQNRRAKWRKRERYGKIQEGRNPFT
Sequence of ALX1 (Homo sapiens, UniProt Q15699 118-204, L144R) (Q15699 118-204 L144R): as the sequence (Q15699 118-204) above, with L27R counted along it
Sequence of PROP1 (Homo sapiens, UniProt O75360 56-141) (O75360 56-141): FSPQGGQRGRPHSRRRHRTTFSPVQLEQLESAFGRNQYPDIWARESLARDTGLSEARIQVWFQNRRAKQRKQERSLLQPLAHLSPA
Sequence of ALX3 (Homo sapiens, UniProt O95076 139-225, L168Q) (O95076 139-225 L168Q): as the sequence (O95076 139-225 L168V) above, with V30Q counted along it
Sequence of SHOX (Homo sapiens, UniProt O15266 103-189) (O15266 103-189): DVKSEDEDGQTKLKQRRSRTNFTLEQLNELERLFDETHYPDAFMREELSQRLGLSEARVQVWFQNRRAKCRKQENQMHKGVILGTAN
Sequence of HESX1 (Homo sapiens, UniProt Q9UBX0 95-180, P111T) (Q9UBX0 95-180 P111T): as the sequence (Q9UBX0 95-180 R165K) above, with P17T, K71R counted along it
Sequence of HESX1 (Homo sapiens, UniProt Q9UBX0 95-180, R109Q) (Q9UBX0 95-180 R109Q): as the sequence (Q9UBX0 95-180 R165K) above, with R15Q, K71R counted along it
Sequence of ALX4 (Q9H161 200-286 Q225E): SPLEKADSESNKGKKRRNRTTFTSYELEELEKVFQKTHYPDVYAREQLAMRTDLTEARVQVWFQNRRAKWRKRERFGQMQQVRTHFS
Sequence of ALX3 (Homo sapiens, UniProt O95076 139-225, N203Q) (O95076 139-225 N203Q): as the sequence (O95076 139-225 L168V) above, with V30L, N65Q counted along it
Sequence of ALX3 (Homo sapiens, UniProt O95076 139-225, N203S) (O95076 139-225 N203S): as the sequence (O95076 139-225 L168V) above, with V30L, N65S counted along it
Sequence of SHOX (Homo sapiens, UniProt O15266 103-189, R173C) (O15266 103-189 R173C): as the sequence (O15266 103-189) above, with R71C counted along it
Sequence of ALX3 (Homo sapiens, UniProt O95076 139-225) (O95076 139-225): as the sequence (O95076 139-225 L168V) above, with V30L counted along it
Sequence of HESX1 (Homo sapiens, UniProt Q9UBX0 95-180, F115L) (Q9UBX0 95-180 F115L): as the sequence (Q9UBX0 95-180 R165K) above, with F21L, K71R counted along it

Sequence	binding signal [1]	binding signal [2]	binding signal [3]	binding signal [4]	binding signal [5]	binding signal [6]	binding signal [7]	binding signal [8]	binding signal [9]	binding signal [10]	binding signal [11]	binding signal [12]	binding signal [13]	binding signal [14]	binding signal [15]	binding signal [16]	binding signal [17]	binding signal [18]	binding signal [19]	binding signal [20]
CCCCGGCG	6.58 upbm affinity estimate (log intensity, higher = more binding, comparable within an allelic series)	6.85 upbm affinity estimate (log intensity, higher = more binding, comparable within an allelic series)	6.57 upbm affinity estimate (log intensity, higher = more binding, comparable within an allelic series)	7.82 upbm affinity estimate (log intensity, higher = more binding, comparable within an allelic series)	7.05 upbm affinity estimate (log intensity, higher = more binding, comparable within an allelic series)	7.76 upbm affinity estimate (log intensity, higher = more binding, comparable within an allelic series)	6.61 upbm affinity estimate (log intensity, higher = more binding, comparable within an allelic series)	7.73 upbm affinity estimate (log intensity, higher = more binding, comparable within an allelic series)	6.61 upbm affinity estimate (log intensity, higher = more binding, comparable within an allelic series)	7.68 upbm affinity estimate (log intensity, higher = more binding, comparable within an allelic series)	6.51 upbm affinity estimate (log intensity, higher = more binding, comparable within an allelic series)	7.81 upbm affinity estimate (log intensity, higher = more binding, comparable within an allelic series)	–	–	–	–	–	–	–	–
TATTAGAA	8 upbm affinity estimate (log intensity, higher = more binding, comparable within an allelic series)	–	8.34 upbm affinity estimate (log intensity, higher = more binding, comparable within an allelic series)	–	–	–	–	–	7.87 upbm affinity estimate (log intensity, higher = more binding, comparable within an allelic series)	–	–	–	–	–	–	–	–	–	–	–
ACTAATTG	13 upbm affinity estimate (log intensity, higher = more binding, comparable within an allelic series)	12.3 upbm affinity estimate (log intensity, higher = more binding, comparable within an allelic series)	13 upbm affinity estimate (log intensity, higher = more binding, comparable within an allelic series)	8.32 upbm affinity estimate (log intensity, higher = more binding, comparable within an allelic series)	9.68 upbm affinity estimate (log intensity, higher = more binding, comparable within an allelic series)	12.5 upbm affinity estimate (log intensity, higher = more binding, comparable within an allelic series)	9.82 upbm affinity estimate (log intensity, higher = more binding, comparable within an allelic series)	10.8 upbm affinity estimate (log intensity, higher = more binding, comparable within an allelic series)	11.6 upbm affinity estimate (log intensity, higher = more binding, comparable within an allelic series)	10.2 upbm affinity estimate (log intensity, higher = more binding, comparable within an allelic series)	7.98 upbm affinity estimate (log intensity, higher = more binding, comparable within an allelic series)	8.46 upbm affinity estimate (log intensity, higher = more binding, comparable within an allelic series)	13.4 upbm affinity estimate (log intensity, higher = more binding, comparable within an allelic series)	13.1 upbm affinity estimate (log intensity, higher = more binding, comparable within an allelic series)	11.9 upbm affinity estimate (log intensity, higher = more binding, comparable within an allelic series)	11.5 upbm affinity estimate (log intensity, higher = more binding, comparable within an allelic series)	11.5 upbm affinity estimate (log intensity, higher = more binding, comparable within an allelic series)	11.9 upbm affinity estimate (log intensity, higher = more binding, comparable within an allelic series)	7.65 upbm affinity estimate (log intensity, higher = more binding, comparable within an allelic series)	12.6 upbm affinity estimate (log intensity, higher = more binding, comparable within an allelic series)
ATAATTAG	13.4 upbm affinity estimate (log intensity, higher = more binding, comparable within an allelic series)	13 upbm affinity estimate (log intensity, higher = more binding, comparable within an allelic series)	13.4 upbm affinity estimate (log intensity, higher = more binding, comparable within an allelic series)	8.56 upbm affinity estimate (log intensity, higher = more binding, comparable within an allelic series)	10.3 upbm affinity estimate (log intensity, higher = more binding, comparable within an allelic series)	12.9 upbm affinity estimate (log intensity, higher = more binding, comparable within an allelic series)	9.82 upbm affinity estimate (log intensity, higher = more binding, comparable within an allelic series)	11.2 upbm affinity estimate (log intensity, higher = more binding, comparable within an allelic series)	12 upbm affinity estimate (log intensity, higher = more binding, comparable within an allelic series)	10.8 upbm affinity estimate (log intensity, higher = more binding, comparable within an allelic series)	8.28 upbm affinity estimate (log intensity, higher = more binding, comparable within an allelic series)	8.75 upbm affinity estimate (log intensity, higher = more binding, comparable within an allelic series)	14.2 upbm affinity estimate (log intensity, higher = more binding, comparable within an allelic series)	13.2 upbm affinity estimate (log intensity, higher = more binding, comparable within an allelic series)	12.3 upbm affinity estimate (log intensity, higher = more binding, comparable within an allelic series)	11.9 upbm affinity estimate (log intensity, higher = more binding, comparable within an allelic series)	12.1 upbm affinity estimate (log intensity, higher = more binding, comparable within an allelic series)	12.1 upbm affinity estimate (log intensity, higher = more binding, comparable within an allelic series)	7.99 upbm affinity estimate (log intensity, higher = more binding, comparable within an allelic series)	12.9 upbm affinity estimate (log intensity, higher = more binding, comparable within an allelic series)
AATTAACA	11.9 upbm affinity estimate (log intensity, higher = more binding, comparable within an allelic series)	11.9 upbm affinity estimate (log intensity, higher = more binding, comparable within an allelic series)	12 upbm affinity estimate (log intensity, higher = more binding, comparable within an allelic series)	8.55 upbm affinity estimate (log intensity, higher = more binding, comparable within an allelic series)	9.76 upbm affinity estimate (log intensity, higher = more binding, comparable within an allelic series)	12.5 upbm affinity estimate (log intensity, higher = more binding, comparable within an allelic series)	9.41 upbm affinity estimate (log intensity, higher = more binding, comparable within an allelic series)	10.6 upbm affinity estimate (log intensity, higher = more binding, comparable within an allelic series)	10.7 upbm affinity estimate (log intensity, higher = more binding, comparable within an allelic series)	10.2 upbm affinity estimate (log intensity, higher = more binding, comparable within an allelic series)	8.02 upbm affinity estimate (log intensity, higher = more binding, comparable within an allelic series)	8.67 upbm affinity estimate (log intensity, higher = more binding, comparable within an allelic series)	13.2 upbm affinity estimate (log intensity, higher = more binding, comparable within an allelic series)	12.4 upbm affinity estimate (log intensity, higher = more binding, comparable within an allelic series)	11.7 upbm affinity estimate (log intensity, higher = more binding, comparable within an allelic series)	11.3 upbm affinity estimate (log intensity, higher = more binding, comparable within an allelic series)	11.3 upbm affinity estimate (log intensity, higher = more binding, comparable within an allelic series)	11.1 upbm affinity estimate (log intensity, higher = more binding, comparable within an allelic series)	7.88 upbm affinity estimate (log intensity, higher = more binding, comparable within an allelic series)	12.4 upbm affinity estimate (log intensity, higher = more binding, comparable within an allelic series)
AAATTAAT	11.7 upbm affinity estimate (log intensity, higher = more binding, comparable within an allelic series)	11.9 upbm affinity estimate (log intensity, higher = more binding, comparable within an allelic series)	11.5 upbm affinity estimate (log intensity, higher = more binding, comparable within an allelic series)	8.56 upbm affinity estimate (log intensity, higher = more binding, comparable within an allelic series)	9.34 upbm affinity estimate (log intensity, higher = more binding, comparable within an allelic series)	12.5 upbm affinity estimate (log intensity, higher = more binding, comparable within an allelic series)	8.9 upbm affinity estimate (log intensity, higher = more binding, comparable within an allelic series)	10.6 upbm affinity estimate (log intensity, higher = more binding, comparable within an allelic series)	10.4 upbm affinity estimate (log intensity, higher = more binding, comparable within an allelic series)	10 upbm affinity estimate (log intensity, higher = more binding, comparable within an allelic series)	7.97 upbm affinity estimate (log intensity, higher = more binding, comparable within an allelic series)	8.72 upbm affinity estimate (log intensity, higher = more binding, comparable within an allelic series)	13.3 upbm affinity estimate (log intensity, higher = more binding, comparable within an allelic series)	12.2 upbm affinity estimate (log intensity, higher = more binding, comparable within an allelic series)	11.9 upbm affinity estimate (log intensity, higher = more binding, comparable within an allelic series)	11.6 upbm affinity estimate (log intensity, higher = more binding, comparable within an allelic series)	11.2 upbm affinity estimate (log intensity, higher = more binding, comparable within an allelic series)	10.9 upbm affinity estimate (log intensity, higher = more binding, comparable within an allelic series)	7.7 upbm affinity estimate (log intensity, higher = more binding, comparable within an allelic series)	12.5 upbm affinity estimate (log intensity, higher = more binding, comparable within an allelic series)
ACAATTAA	12.1 upbm affinity estimate (log intensity, higher = more binding, comparable within an allelic series)	11.6 upbm affinity estimate (log intensity, higher = more binding, comparable within an allelic series)	12.2 upbm affinity estimate (log intensity, higher = more binding, comparable within an allelic series)	8.46 upbm affinity estimate (log intensity, higher = more binding, comparable within an allelic series)	9.44 upbm affinity estimate (log intensity, higher = more binding, comparable within an allelic series)	12.3 upbm affinity estimate (log intensity, higher = more binding, comparable within an allelic series)	8.86 upbm affinity estimate (log intensity, higher = more binding, comparable within an allelic series)	10.4 upbm affinity estimate (log intensity, higher = more binding, comparable within an allelic series)	10.8 upbm affinity estimate (log intensity, higher = more binding, comparable within an allelic series)	9.93 upbm affinity estimate (log intensity, higher = more binding, comparable within an allelic series)	7.77 upbm affinity estimate (log intensity, higher = more binding, comparable within an allelic series)	8.59 upbm affinity estimate (log intensity, higher = more binding, comparable within an allelic series)	12.9 upbm affinity estimate (log intensity, higher = more binding, comparable within an allelic series)	12.8 upbm affinity estimate (log intensity, higher = more binding, comparable within an allelic series)	11.4 upbm affinity estimate (log intensity, higher = more binding, comparable within an allelic series)	11.1 upbm affinity estimate (log intensity, higher = more binding, comparable within an allelic series)	11.2 upbm affinity estimate (log intensity, higher = more binding, comparable within an allelic series)	11.1 upbm affinity estimate (log intensity, higher = more binding, comparable within an allelic series)	7.71 upbm affinity estimate (log intensity, higher = more binding, comparable within an allelic series)	12 upbm affinity estimate (log intensity, higher = more binding, comparable within an allelic series)
GCAAGGGC	6.38 upbm affinity estimate (log intensity, higher = more binding, comparable within an allelic series)	–	6.38 upbm affinity estimate (log intensity, higher = more binding, comparable within an allelic series)	–	–	–	6.49 upbm affinity estimate (log intensity, higher = more binding, comparable within an allelic series)	–	6.49 upbm affinity estimate (log intensity, higher = more binding, comparable within an allelic series)	–	6.53 upbm affinity estimate (log intensity, higher = more binding, comparable within an allelic series)	–	–	–	–	–	–	–	–	–
CAATTATC	13 upbm affinity estimate (log intensity, higher = more binding, comparable within an allelic series)	11.8 upbm affinity estimate (log intensity, higher = more binding, comparable within an allelic series)	13.1 upbm affinity estimate (log intensity, higher = more binding, comparable within an allelic series)	8.4 upbm affinity estimate (log intensity, higher = more binding, comparable within an allelic series)	9.58 upbm affinity estimate (log intensity, higher = more binding, comparable within an allelic series)	12.5 upbm affinity estimate (log intensity, higher = more binding, comparable within an allelic series)	9.41 upbm affinity estimate (log intensity, higher = more binding, comparable within an allelic series)	10.6 upbm affinity estimate (log intensity, higher = more binding, comparable within an allelic series)	11.4 upbm affinity estimate (log intensity, higher = more binding, comparable within an allelic series)	10.1 upbm affinity estimate (log intensity, higher = more binding, comparable within an allelic series)	8 upbm affinity estimate (log intensity, higher = more binding, comparable within an allelic series)	8.56 upbm affinity estimate (log intensity, higher = more binding, comparable within an allelic series)	13.2 upbm affinity estimate (log intensity, higher = more binding, comparable within an allelic series)	13 upbm affinity estimate (log intensity, higher = more binding, comparable within an allelic series)	11.7 upbm affinity estimate (log intensity, higher = more binding, comparable within an allelic series)	11.4 upbm affinity estimate (log intensity, higher = more binding, comparable within an allelic series)	11.5 upbm affinity estimate (log intensity, higher = more binding, comparable within an allelic series)	11.7 upbm affinity estimate (log intensity, higher = more binding, comparable within an allelic series)	7.73 upbm affinity estimate (log intensity, higher = more binding, comparable within an allelic series)	12.3 upbm affinity estimate (log intensity, higher = more binding, comparable within an allelic series)

Reference: article PMC11006913
